# Data taken from PubChem BioAssay (NCATS).
# Unmarked numbers belong to inactive results. Calls of active or inactive are those of the source. Calls follow the shape of the dose curve; as a rule, active = well fitted inhibition curve with a large enough effect; inconclusive = small, poorly fitted or top-dose-only effect; inactive = no such curve, though single readings can be large or run the other way.
# Target: Single-stranded DNA cytosine deaminase (Homo sapiens) (UniProt Q9GZX7)
# Test: Validation qHTS assay for inhibitors of Activation Induced Cytidine Deaminase (AID): AID signal (AID 1347429)
# Settings: Recombinant AID, FRET ssDNA deamination with UDG, fluorescence; series mostly up to 115 µM; activity change, negative = inhibition: at the top concentration
# Description: Assay Provider (PI) Patricia Gearhart Ph.D. National Institute on Aging National Institute of Health (NIH), Bethesda, MD Assay Provider (PI) Rahul Kohli Ph.D. Perelman School of Medicine University of Pennsylvania, Philadelphia, PA Activation-Induced Deaminase (AID) is a cytosine deaminase which converts cytosine into uracil within stretches of ssDNA. The presence of uracil in DNA initiates a cascade of mutagenic DNA repair to introduce point mutations and DNA double strand breaks. Specific targeting of AID to the immunoglobulin heavy chain loci (Igh) promotes mutagenesis in the antibody variable region for somatic hypermutation (SHM) or switch regions leading to class switch recombination (CSR). However, AID also plays a role in accumulating unnecessary mutations across the genome. Mis-targeting of AID results in the initiation of tumor development and leads to greater drug resistance among cancer cells when continually expressed. To identify an AID inhibitor, a small molecule library will be screened in collaboration with NCATS core facility at NIH. To confirm biological function, inhibitors will be examined in an in vitro murine B-cell activation assay and subsequent secondary validation screens. Top molecules will be further screened to identify inhibitory efficacy against a wild type primary splenocytes assay. Using these approaches, we hope to identify a small molecule with great efficacy and low toxicity for use as a molecular probe to further characterize AID's intricacies, or even as a therapeutic. A FRET based analysis of cytosine deamination, was developed to identify potential inhibitors of AID catalytic activity. This screen has two signal output, Read 1 evaluates the AID inhibition response. The second readout (Read 2) evaluates UDG response and is uses as a counterscreen to exclude false positive inhibitors. Inhibition in AID and inactivity in the UDG signal is the desired outcome for this assay.
# PROTOCOL TABLE SEQUENCE No. (e.g., 1, 2, 3, etc.); […] (e.g., Cells, Incubation, Reagent, etc.); VALUE; DESCRIPTION 1a; Reagent; 3 uL; [4/3x] […] 250 nM DJC20 / 250 nM DJC23 [Substrate] 5; Time; 4 hr; incubation at room temperature 6; Reagent; 4 uL; [2x] 250 mM NaOH 7; Time; 15 sec; centrifuge at 1000 rpm 8; Time; 30 min; incubation at room temperature 9a; Detection; fluorescence (Read 1: AID); EnVision (PerkinElmer) plate reader, 540 excitation and 590 emission filters 9b; Detection; fluorescence (Read 2: UDG); EnVision (PerkinElmer) plate reader, 560 excitation and 665 emission filters NOTES (numbers refer to sequence above) 1a; Reagents were dispensed in a medium-binding black solid-bottom Greiner plates (789176F) using a BioRptr liquid dispenser. Dispense 3 uL of [4/3x] 1 uM AID (provided by Kohli lab) and [4/3x] 2 U/mL UDG (NEB M0280L) into columns 1, 2, 5 to 48. 1b; Dispense 3 uL of [4/3x] 2 U/mL UDG into column 3. 1c; Dispense 3 uL of [4/3x] 1 uM AID into column 4. 2a; Compound ([…] [uM] (0.64; 3.2; 16; 80; 400; 2,000; 10,000; 20,000) double pin-transferred (Dip Factor = 2) using the Kalypsys (Wako USA) pintool equipped with a 1536 pinhead for a final concentration range of 7.32 nM - 114 uM. 2b; 10 mM Aurintricarboxylic Acid (Sigma A1895) (ATA, 8-point, n = 2, 1:2.5 dilution in column 2) double pin-transferred (Dip Factor = 2) using the Kalypsys (Wako USA) pintool equipped with a 1536 pinhead for a [final] range of 186 nM - 114 uM. 3; Room temperature incubation. 4; Dispense 1 uL of substrate mixture from the Kohli lab [4x] […] DJC20 and [4x] 250 nM DJC23 into columns 1 to 48 . 5; Room temperature incubation. 6; Dispense 4 uL of substrate mixture [2x] 250 mM NaOH into columns 1 to 48. 7; Centrifugation step to remove bubbles. 8; Room temperature incubation 9a; Fluorescence signal (column label AID) was read using the EnVision plate reader. Excitation filter = 540(8) nm, barcode = 311; Emission filter = 590(20) nm, barcode = 217; Mirror = D555, barcode = 405. […]
# % is scaled to controls: 0 for no effect and ±100 for the full control effect; potency is read from the fitted curve at half-maximal effect.
# Single-stranded DNA cytosine deaminase (Homo sapiens), sequence (Q9GZX7 whole entry, looked up): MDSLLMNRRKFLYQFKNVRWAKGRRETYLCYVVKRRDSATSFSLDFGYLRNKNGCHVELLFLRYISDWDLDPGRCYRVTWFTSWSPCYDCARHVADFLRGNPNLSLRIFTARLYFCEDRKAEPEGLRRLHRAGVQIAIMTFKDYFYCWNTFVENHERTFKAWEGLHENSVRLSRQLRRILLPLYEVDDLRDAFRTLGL
Compound,"activity change, negative = inhibition [%]",Potency
N[C@H](CO)C(=O)O,21.1,–
N[C@@H](Cc1cnc[nH]1)C(=O)O,21.1,–
Oc1ccc(O)cc1,45.8,–
CC(=O)O[C@H]1C[C@@H]2CC[C@@H]3[C@H](CC[C@@]4(C)[C@H]3C[C@H]([N+]3(C)CCCCC3)[C@@H]4OC(C)=O)[C@@]2(C)C[C@@H]1[N+]1(C)CCCCC1,–,7.94 µM (active)
C1CCc2nnnn2CC1,9.96,–
CC(C)COC(=O)OCN1C(=O)CN(CCN2CC(=O)N(COC(=O)OCC(C)C)C(=O)C2)CC1=O,11.5,–
O=C(O)c1cc2cc(Cc3cccnc3)ccc2o1,15.7,–
C[N+]1(CCCCC[N+]2(C)CCCC2)CCCC1,27.8,–
CCC(NC(C)C)C(O)c1ccc(O)c(O)c1 (centres undefined),4.44,–
CCCC1O[C@@H]2C[C@H]3[C@@H]4CCC5=CC(=O)C=C[C@]5(C)[C@H]4[C@@H](O)C[C@]3(C)[C@]2(C(=O)CO)O1 (some centres undefined),11.4,–
O=C1CCC(c2ccc(-n3ccnc3)cc2)=NN1,5.13,–
CCCn1c(=O)[nH]c(=O)c2[nH]cnc21,22.9,–
CNCCC(Oc1ccccc1C)c1ccccc1 (centres undefined),17.8,–
COc1cc2c(cc1O)CC[C@@H]1[C@@H]2CC[C@]2(C)[C@@H](O)CC[C@@H]12,17.8,–
COC(=O)[C@H]1[C@H]2C[C@H]3c4[nH]c5ccccc5c4CCN3C[C@H]2CC[C@@H]1O,53.8,–
CC1(C)CCC(NC(=O)[C@@H](N)CCC(=O)O)CC1,20.8,–
C[C@@H]1C(=O)NC2=Nc3cccc(Cl)c3CN21,18.9,–
C[C@]12CC[C@@H]3c4ccc(O)cc4CC[C@H]3[C@@H]1CC[C@@H]2O,5.6,–
CC[C@H](C)C(=O)O[C@H]1CCC=C2C=C[C@H](C)[C@H](CC[C@@H]3C[C@@H](O)CC(=O)O3)[C@H]21,10.5,–
CNCCC=C1c2ccccc2CCc2ccccc21,1.2,–
CN1C2CCC1CC(OC(=O)c1c[nH]c3ccccc13)C2 (centres undefined),7.48,–
CC(C)C[C@H]1C(=O)N2CCC[C@H]2[C@]2(O)O[C@](NC(=O)[C@@H]3C=C4c5cccc6[nH]c(Br)c(c56)C[C@H]4N(C)C3)(C(C)C)C(=O)N12,85.4,–
CC(CCc1ccccc1)NCC(O)c1ccc(O)c(C(N)=O)c1 (centres undefined),25.6,–
Nc1cc(Cl)c(NC2=NCCN2)c(Cl)c1,12.2,–
